Screening data (PubChem)
The list is not random: actives were taken first. Their share in the collection is about 6.3%.
RORgamma inh – blocks mouse ROR gamma transcriptional activity. P51450. Drosophila S2 Gal4-RORgamma UAS-luciferase reporter, 20 h. Potency, µM (highest dose often 53.6 µM), for inactives: at the highest dose activity change, negative = inhibition, actives largely listed as inhibitors. actives 5.4% (n = 310,000); further: on the % scale 0 is the no-effect control and ±100 the full control effect; nearly all actives have a fitted effect of over 60% in size
Target sequence (P51450 whole entry, looked up, the tested form may be a part): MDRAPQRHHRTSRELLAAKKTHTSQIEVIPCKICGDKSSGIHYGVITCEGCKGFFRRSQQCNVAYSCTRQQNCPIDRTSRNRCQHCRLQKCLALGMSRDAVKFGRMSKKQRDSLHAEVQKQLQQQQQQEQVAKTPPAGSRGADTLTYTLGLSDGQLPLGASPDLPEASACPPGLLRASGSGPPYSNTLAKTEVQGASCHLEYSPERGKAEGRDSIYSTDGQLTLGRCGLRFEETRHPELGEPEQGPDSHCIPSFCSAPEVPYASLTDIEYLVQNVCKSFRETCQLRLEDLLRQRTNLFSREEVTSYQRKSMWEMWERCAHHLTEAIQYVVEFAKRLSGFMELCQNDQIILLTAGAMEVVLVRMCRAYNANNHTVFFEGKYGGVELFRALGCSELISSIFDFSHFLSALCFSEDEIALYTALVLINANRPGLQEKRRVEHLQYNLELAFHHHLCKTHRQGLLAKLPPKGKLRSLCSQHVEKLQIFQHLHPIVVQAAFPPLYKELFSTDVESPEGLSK
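ROR gamma transcriptional activity was tracked as Gal4-UAS luciferase output in stably transfected Drosophila Schneider cells, with compound added 1 hr before 700 uM copper sulfate induction and a 20 hr ambient-temperature incubation.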
ATXN2 expr inh – reduces ATXN2 reporter expression in HEK-293 cells. HEK-293 ATXN2-luciferase reporter, luminescence, 24 h. AID 1745845. Potency, µM (highest dose often 57 µM), without a hit: top-dose activity change, negative = inhibition, usual class: inhibitors. actives 0.72% (n = 360,000); further: on the % scale 0 is the no-effect control and ±100 the full control effect; nearly all actives have a fitted effect of over 55% in size
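qHTS (up to 57 uM final) was run with 24 h compound exposure of reporter cells at 37 °C. Each well was multiplexed: SteadyGlo luminescence measured ATXN2-luciferase expression after a fluorogenic Gly-Phe-AFC viability readout (25 uM final).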
S2 tox – viability counter-screen for ATXN expression inhibitors | S2 cells (HEK-293 line with an ATXN2-luciferase reporter) viability, CellTiter-Fluor protease fluorescence, 24 h | Potency, µM (doses to about 56.7 µM), actives largely listed as cytotoxic | actives 0.49% (n = 400,000) | AID 651635; further: nearly all actives have a fitted effect of over 40% in size
TGFb inhibitor – blocks TGF-b signaling | HepG2 CAGA-GFP TGF-b/SMAD3 reporter, GFP fluorescence, 18 h; TGF-beta stimulated, 500 pg/mL final | Potency, µM (titrated, usually from 46.1 µM), for inactives: top-dose activity, negative = inhibition, usual class: inhibitors | actives 1.2% (n = 410,000); further: on the % scale 0 is the no-effect control and ±100 the full control effect; nearly all actives have a fitted effect of over 65% in size
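Inhibition of TGF-beta-driven CAGA-GFP reporter expression in HEPG2 cells is measured by cellular GFP fluorescence after 18 h stimulation with 500 pg/mL recombinant TGF-beta in 1% FBS medium at 37 degrees C.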
Gal4-VP16 FLuc – Gal4-VP16 reporter inhibition counter-screen | Drosophila S2 Gal4-VP16 UAS-luciferase, luminescence, 20 h | Potency, µM (top dose mostly 53.6 µM), without a hit: at the highest dose activity, negative = inhibition, actives largely listed as inhibitors | actives 3.5% (n = 310,000);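 further: Gal4-VP16 expression switched on by copper sulfate through the metallothionein promoter; on the % scale 0 is the no-effect control and ±100 the full control effect; nearly all actives have a fitted effect of over 50% in size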
HepG2 tox-1 – HepG2 cytotoxicity, counter-screen for TGF-b inhibitors; Potency, µM (doses to about 46.1 µM), without a hit: top-dose activity change, negative = cytotoxicity, actives largely listed as cytotoxic; AID 588856; actives 0.76% (n = 410,000); HepG2 CAGA-GFP viability, ATP luminescence, 18 h
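HepG2 CAGA-GFP cells (1000/well, DMEM with 1% FBS) received compound, then TGF-beta at 500 pg/mL final, and were incubated 18 hours at 37 degrees C. Viability was read by CellTiter-Glo luminescence. Media-only wells were set as complete cell-killing and DMSO as no toxicity.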
TGFb confirm – confirmation of TGF-b signaling inhibitors in HepG2 reporter cells. shares compounds with TGFb inhibitor. HepG2 CAGA-GFP TGF-b reporter, GFP fluorescence, 18 h; cells stimulated with TGF-beta, 500 pg/mL. Potency, µM (titrated, usually from 46.1 µM), inactives show top-dose activity, negative = inhibition, hits mostly inhibitors. actives 63% (n = 1,600). AID 720534; further: on the % scale 0 is the no-effect control and ±100 the full control effect; nearly all actives have a fitted effect of over 65% in size
HepG2 tox-2 – toxic to HepG2 cells in TGF-b counterscreen; AID 720535; HepG2 CAGA-GFP viability, ATP luminescence, 18 h; cells stimulated with TGF-beta, 500 pg/mL; Potency, µM (doses to about 46.1 µM), inactives show at the highest dose activity, negative = cytotoxicity, most hits filed as inhibitors; actives 27% (n = 1,600); shares compounds with TGFb inhibitor; further: on the % scale 0 is the no-effect control and ±100 the full control effect; nearly all actives have a fitted effect of over 70% in size
CCL64 TGFb inh – orthogonal confirmation of TGF-b inhibitors in CCL64 cells | actives 41% (n = 1,600) | Potency, µM (titrated, usually from 46.1 µM), inactives show top-dose activity, negative = inhibition, actives largely listed as inhibitors | CCL64 CAGA-GFP reporter, TGF-b stimulated, GFP fluorescence, 18 h | shares compounds with TGFb inhibitor; further: nearly all actives have a fitted effect of over 65% in size
TGFb COP inh – validation of TGF-b inhibitors in HepG2 COP promoter reporter; shares compounds with TGFb inhibitor; HepG2 COP-GFP TGF-b reporter, GFP fluorescence, 18 h; cells stimulated by added recombinant TGF-beta; Potency, µM (doses to about 46.1 µM), for inactives: at the highest dose activity, negative = inhibition, hits mostly inhibitors; actives 3% (n = 1,600); AID 720537; further: nearly all actives have a fitted effect of over 70% in size
An asterisk follows results filed as active; i = inactive; ? = inconclusive; nt = no result given; [ ] = dose if it differs, or a comment. The call rests on the fitted dose curve; in most records, active means well fitted curve in the direction sought with a large enough effect; inconclusive means small, poorly fitted or top-dose-only effect, or another doubt; inactive means no such curve, though single readings can be large; an effect the other way counts as inactive or inconclusive. Potency means the concentration at half of the fitted maximal effect.

SMILES	RORgamma inh	ATXN2 expr inh	S2 tox	TGFb inhibitor	Gal4-VP16 FLuc	HepG2 tox-1	TGFb confirm	HepG2 tox-2	CCL64 TGFb inh	TGFb COP inh
Nc1nc(NCCc2ccccc2)c2[nH]cnc2n1	nt	nt	nt	0.6%	nt	-36.6%	nt	nt	nt	nt
CC1(C)CC[C@]2(C)CC[C@@]3(C)C(=CCC4[C@@]5(C)CCC(O)C(C)(C)C5CC[C@@]43C)C2C1 (some centres not stated)	10.8%	nt	nt	nt	-2.8%	nt	nt	nt	nt	nt
O=C(N/C=N/O)C(c1ccccc1)c1ncc(C(F)(F)F)cc1Cl (configuration not stated)	7.2%	0.0%	i	0.0%	4.3%	-1.4%	nt	nt	nt	nt
COc1ccc(COc2cc(-c3cccc(OC)c3)nc3ccc(N)cc23)cc1	?	-8.7%	nt	7.08µM*	-5.7%	-0.7%	3.26µM*	-19.2%	1.84µM*	-20.2%
O=C(Nc1ccccc1)C1Cc2c(-c3ccccc3Oc3ccccc3)ccnc2O1 (configuration not stated)	nt	?	?	12.4%	nt	-2.0%	nt	nt	nt	nt
CC(NC1=CC(=O)c2cccnc2C1=O)C(O)c1ccccc1 (configuration not stated)	nt	?	?	5.01µM*	nt	5.01µM*	5.8µM*	5.17µM*	?	13µM*
CC(=O)Nc1ccc(C=NNc2nnc(NN=Cc3ccc(NC(C)=O)cc3)c3ccccc23)cc1	nt	-23.6%	i	-11.3%	nt	-19.4%	nt	nt	nt	nt
Cc1ccc(S(=O)(=O)Nc2nc(-c3ccccc3)cs2)cc1	-38.7%	-13.8%	i	-9.8%	3.4%	10.4%	nt	nt	nt	nt
Cc1cc2cc(C(c3nnnn3Cc3ccco3)N3CCCCC3)c(=O)[nH]c2cc1C (configuration not stated)	-1.5%	-11.4%	i	5.4%	14.4%	-5.1%	nt	nt	nt	nt
COc1ccc(OC)c(C2=Nn3c(nnc3-c3cccc(OC)c3OC)SC2)c1	-1.1%	nt	nt	nt	0.3%	nt	nt	nt	nt	nt
O=[N+]([O-])c1ccc(N/N=C/c2cccnc2)cc1	?	-1.5%	i	10µM*	5.4%	-13.7%	10.3µM*	?	5.1%	26.9%
O=C1c2ccccc2C(=O)N1c1ncc(Cc2ccc(Cl)cc2)s1	-21.9%	1.4%	i	-19.1%	-5.7%	-7.8%	nt	nt	nt	nt
O=C1OCCN1C(=O)[C@H]1[C@H](c2ccccc2)C(c2cccc(Cl)c2)=NN1c1ccc(Br)cc1	5.6%[40.7 µM]	-1.1%	nt	?	-4.1%[40.7 µM]	-15.4%	?	-16.8%	22.7%	3.1%
O=C(Nc1cc2ccc(O)cc2oc1=O)c1ccccc1	nt	9.6%	i	0.0%	nt	-66.6%	nt	nt	nt	nt
O=C(Nc1ccccc1)[C@@H]1CC=C[C@@H]2CCN(Cc3ccc(Cl)c(Cl)c3)C(=O)[C@@H]21	nt	-24.2%	?	12.6µM*	nt	-17.5%	20.6µM*	?	?	47.5%
O=[N+]([O-])c1ccc2nc(N3CCCC3)sc2c1	16.7%	nt	i	-11.0%	-6.7%	-15.7%	nt	nt	nt	nt
COc1ccc(-c2nc(C)c(CCNC(=O)c3cc(OC)c(OC)c(OC)c3)s2)cc1OC	nt	-17.2%	?	2.6%	nt	0.7%	nt	nt	nt	nt
O=c1c2c([N+](=O)[O-])cc([N+](=O)[O-])cc2nc2ccccn12	-20.0%	nt	i	-25.0%	16.4%	-24.9%	nt	nt	nt	nt
CC(C)(O)C#Cc1ccc([C@@H]2C[C@H]3CN(c4ccccc4)C(=O)[C@]34CCCN24)s1	13.1%	?	?	2.24µM*	13.6%	-10.3%	0.731µM*	?	5.17µM*	16.2%
CCn1c2ccccc2c2cc(/C=C3/C=Cc4ccccc43)ccc21	nt	nt	nt	6.8%	nt	-17.5%	nt	nt	nt	nt
Cc1cccc(C(=O)N[C@H]2CC[C@@H](n3cc(C(=O)N4CCCC4)nn3)CC2)c1	nt	nt	i	nt	nt	nt	nt	nt	nt	nt
CCNC(=O)C1(C)CCCN(Cc2ccccc2-c2ccccc2)C1 (configuration not stated)	nt	-19.7%	i	?	nt	6.0%	nt	nt	nt	nt
C/C(CC(=O)Nc1ccc(Cl)c(C(F)(F)F)c1)=N\NC(=O)c1ccccc1O	?	-20.9%	i	15.8µM*	?	-68.3%	?	?	?	102.0%
Fc1ccc(CN2CCN(C(=S)NCCc3ccccc3)CC2)c(Cl)c1	-43.7%	-19.0%	i	7.94µM*	4.2%	-29.9%	?	-29.9%	?	10.8%
COc1ccc(-c2coc3c(C(=O)NCC(C)C)cccc23)c(C)c1	nt	-35.4%	i	?	nt	-27.5%	13µM*	?	?	45.0%
COc1ccc2c(c1)OC[C@H]1[C@H]2N2C(=O)CN(Cc3ccc(Cl)cc3)C(=O)[C@@]2(C)[C@H]1c1ccccc1	nt	0.0%	i	5.01µM*	nt	-24.6%	?	-3.9%	-1.0%	0.1%
CCn1cc(S(=O)(=O)CC(=O)Nc2cccc(C)c2)c2ccccc21	20.2%	27.5%	i	-2.0%	-3.2%	-3.8%	nt	nt	nt	nt
Cc1cccc(C)c1N(CC(O)Cn1c2ccccc2c2ccccc21)S(C)(=O)=O (configuration not stated)	6.8%	?	?	10µM*	-17.7%	-68.7%	23.1µM*	?	23.1µM*	62.6%
CC(C)[C@H]1COCCS(=O)(=O)N1Cc1ccccc1-c1cccc2c1oc1ccccc12	nt	-11.4%	i	?	nt	-15.4%	9.2µM*	-8.3%	-28.3%	-7.2%
